CHRM4 agonist – agonists of human muscarinic M4 receptor (CHRM4); P08173; CHO-K1 hM4/Gqi5, Fluo-8 calcium fluorescence; vehicle 0%, full acetylcholine response 100%; activation, % at 3 µM; 360,000 tested, 0.14% active;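 active means activation above the run mean over all test wells plus 3 SD, cut at about 32% in these data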;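 further: peak over basal fluorescence ratio per well then scaled between controls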
Target sequence (P08173 whole entry, looked up): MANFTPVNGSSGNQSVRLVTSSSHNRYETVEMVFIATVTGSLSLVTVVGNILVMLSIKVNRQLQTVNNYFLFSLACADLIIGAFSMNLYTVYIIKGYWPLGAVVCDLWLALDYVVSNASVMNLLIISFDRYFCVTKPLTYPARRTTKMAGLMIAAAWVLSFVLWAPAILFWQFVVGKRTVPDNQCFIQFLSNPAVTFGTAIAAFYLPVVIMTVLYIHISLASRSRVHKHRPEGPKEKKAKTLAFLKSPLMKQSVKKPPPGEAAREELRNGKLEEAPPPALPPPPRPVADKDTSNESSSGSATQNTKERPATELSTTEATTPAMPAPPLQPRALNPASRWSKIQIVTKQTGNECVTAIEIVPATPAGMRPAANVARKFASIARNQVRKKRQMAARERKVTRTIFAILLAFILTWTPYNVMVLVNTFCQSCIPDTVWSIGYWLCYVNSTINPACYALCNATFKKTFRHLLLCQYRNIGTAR
CHRM4 antagonist – antagonists of human muscarinic M4 receptor (CHRM4) | P08173 | CHO-hM4 cells, ACh EC80, Fluo-8 calcium fluorescence | inhibition, % at 3 µM | 360,000 tested, 0.73% active | AID 624125;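 active means inhibition above its plate's cutoff, the mean inhibition of sample wells plus 3 SD, cut at about 27% in these data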
M4 PAM – potentiates acetylcholine response at human M4 receptor | CHO-K1 hM4/Gqi5, Fluo-8 calcium fluorescence, ACh EC20; 0% = ACh EC20, 100% = maximal ACh | activation, % at 3 µM | P08173 | 360,000 tested, 0.4% active;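 active means activation above its plate's cutoff, the mean activation of sample wells plus 3 SD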
CHO-K1 Ca ag – counter-screen for M1 agonists: effect in parental CHO-K1 cells; Fluo-8 calcium fluorescence; scaled to maximal ATP response, vehicle zero; activation, % at 3 µM; 360,000 tested, 0.48% active; AID 602248; in the data active means activation above about 15%;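 further: untransfected CHO-K1 host cells lacking M1 receptor as counterscreen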
M1 PAM parental – nonselective activator or artifact in parental CHO-K1 calcium assay; ATP EC20, Fluo-8 calcium fluorescence; 0% at ATP EC20, 100% at ATP max; activation, % at 3 µM; 360,000 tested, 0.02% active; AID 602247;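 active means activation above the run cutoff, the mean activation of all test compounds plus 3 SD, cut at about 40% in these data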;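 further: peak over basal fluorescence ratio in a 140 s read after ATP addition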
CHO-K1 Ca antag – counter-screen for M1 antagonists: effect in parental CHO-K1 cells. inhibition, % at 3 µM. 360,000 tested, 0.6% active. ATP-induced calcium, Fluo-8 fluorescence;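 active means inhibition above a per-plate cutoff, the plate's mean sample inhibition plus 3 SD, cut at about 24% in these data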
Of the large screens only hits and unclear results are named; the others gave an inactive call. Most compounds without a hit are left out; they make up all but 2% or so of the library.

ClN=C1C=CC=CC1=NCl	CHO-K1 Ca antag 35
COC(=O)c1ccsc1NC(=O)CCc1ccccc1	none
CCCCN1C(=N)N([C@@H](C)CN2CCC[C@H]2CN2C(N)=NC[C@@H]2Cc2ccccc2)C[C@H]1Cc1ccccc1	CHRM4 antagonist 40
CCc1nc2ccc(C(=O)Nc3cccc(OCC(=O)N(C)C)c3)cn2c1N(C)Cc1cc2ccccc2s1	CHRM4 antagonist 34
O=C1c2cccc3cccc(c23)C(=O)N1CCN1CCN(CC(O)COc2ccc3ccccc3c2)CC1 (stereo not drawn)	none
Cc1ccc2c(c1)C1C[N+](C)(CC(=O)Nc3ccccc3Cl)CCC1N2C(=O)c1ccccc1Cl (stereo not drawn)	none
O=C1C=C(c2ccccc2)C(=O)N1Nc1ccccc1	none
CC[C@@]1(C(=O)OC)N[C@H](CN(C)C(=O)Nc2ccc(C)cc2)[C@@H]2C(=O)N(Cc3ccccc3)C(=O)[C@@H]21	none
Cc1cc(C)n2nc(-c3ccc(Cl)cc3)cc2n1	none
CC(C)(O)c1ccc2c(c1)CCC1C(C)(C(=O)O)CCCC21C (stereo not drawn)	none
Cc1nnc2n(c1=O)C(CS(=O)(=O)c1ccc3ccccc3c1)CS2 (stereo not drawn)	CHO-K1 Ca ag 15
Cc1cccc(CNC(=O)C2CCC(=O)N(CCc3cccc(F)c3)C2)n1 (stereo not drawn)	none
CC(=O)NCc1nc2ccccc2n1Cc1ccccc1F	CHO-K1 Ca antag 23.8
CC1CCN(c2ccccc2NC(=O)c2ccc(N3CCOCC3)c([N+](=O)[O-])c2)CC1	none
COc1ccc2nc(C)cc(SCC(NC(C)=O)C(=O)OC(C)C)c2c1 (stereo not drawn)	CHO-K1 Ca antag 26
O=C(C1=C(O)C(=O)N(CCN2CCOCC2)C1c1cccc(O)c1)c1cc2ccccc2o1 (stereo not drawn)	M4 PAM 19
COc1ccc(CCNC(=O)CSc2nn3c(=O)c(C)nnc3s2)cc1OC	M4 PAM 17.3
COC(=O)c1ccccc1NC(=O)NCc1ccncc1	CHO-K1 Ca ag 16.5
COc1cc(NC(=O)COC(=O)c2ccccc2F)cc(OC)c1	CHRM4 antagonist 29
COC(=O)c1ccc(OC(=O)CCc2cc(OC)c(OC)c(OC)c2)cc1	CHO-K1 Ca ag 16
CCN(c1ccccc1)S(=O)(=O)c1cc(C(=O)O)ccc1C	M4 PAM 17.3
c1csc(CNc2nc(NCC3CCCCC3)c3sccc3n2)c1	CHRM4 antagonist 27.1
Cc1ccc(C2CC(=O)c3cnc(NC(=O)c4ccco4)nc3C2)cc1 (stereo not drawn)	M4 PAM 15
NC(=O)c1ccsc1NC(=O)COC(=O)/C=C/c1ccc([N+](=O)[O-])cc1	none
O=C(CCCN1C(=O)/C(=C/c2ccccc2)SC1=S)Nc1cccc(O)c1	none
CN(C(=O)C1CCC(CNS(=O)(=O)c2cccc3cccnc23)CC1)C1CCCCC1 (stereo not drawn)	none
COC(=O)c1ccsc1NC(=O)CN1CCN(c2ccc(F)cc2)CC1	none
COc1ccc(/C=C/C(=O)OCC(=O)Nc2cc(C(N)=O)cc(C(N)=O)c2)cc1	CHO-K1 Ca antag 25
COC(=O)CCCCCCCCC(O)C[N+]1(C)CCOCC1 (stereo not drawn)	none
Cc1ccc(NC(=O)Nc2cccc([N+](=O)[O-])c2)cc1F	CHO-K1 Ca ag 15.4
O=C(CSc1nc(=O)n2ccccc2n1)N1CCC(Cc2ccccc2)CC1	none
CNS(=O)(=O)c1cccc(C(=O)OCc2cc(=O)oc3c(C)c(O)ccc23)c1	CHO-K1 Ca ag 15
Cc1cc(C)n(-c2ccccc2C#N)n1	CHO-K1 Ca antag 25
CC(C)C(=O)Nc1nnc(NC(=S)Nc2ccccc2)s1	CHO-K1 Ca ag 19.2
CCOc1ccc(C(C)NC(=O)C2CCN(S(=O)(=O)c3ccc(OC)cc3)CC2)cc1OCC (stereo not drawn)	none
NS(=O)(=O)c1ccccc1	none
CCn1nc(C)c(Br)c1-c1nc(CS(=O)(=O)c2ccc(F)cc2)no1	none
O=S(=O)(Nc1nc2ccccc2[nH]1)c1ccc(Cl)cc1	CHRM4 antagonist 67
COc1ccc(-n2nnnc2CNC(=O)C2CC(=O)N(c3ccc(F)cc3)C2)cc1 (stereo not drawn)	CHO-K1 Ca antag 27.6
CCOc1ccc(NC(=O)CCC(=O)NNC(=O)Nc2ccc(Cl)cc2)cc1	none
CN1CCN(C(=O)/C(=C/c2ccccc2)c2ccccc2)CC1	CHRM4 antagonist 53.5
CCN(CC)S(=O)(=O)c1ccc(NC(=O)c2cc(-c3cccs3)nc3ccccc23)cc1	none
Cc1nn(C)cc1S(=O)(=O)Nc1cccc(Cl)c1	none
NS(=O)(=O)c1ccc(NC(=O)c2cc(-c3cccs3)nc3ccccc23)cc1	none
Cc1cccn2cc(CNC(=O)C3CCCCC3)nc12	CHO-K1 Ca ag 19
COc1ccc(NC(=O)c2cccnc2)c(OC)c1	CHO-K1 Ca antag 27
Cc1ccc(C)c(N2CCN(S(=O)(=O)c3ccc4c(c3)NC(=O)CC(=O)N4)CC2)c1	CHRM4 antagonist 88.1
CCCOc1ccc2c(c1)C(=NN=C(N)N)c1cc(OCCC)ccc1-2	M4 PAM 28
CCC1CCCCN1CCCNC(=O)c1ccc2c(c1)N(Cc1ccc(F)cc1)C(=O)c1ccccc1S2=O (stereo not drawn)	CHRM4 antagonist 29
N#Cc1nc(COc2ccccc2)oc1N1CCN(Cc2ccccc2)CC1	none
Cc1cnc(C(=O)OCC(=O)NC(C)CCc2ccccc2)cn1 (stereo not drawn)	none
COc1cc2nc(C3CCC3)nc(N3CCN(c4ccccc4OC)CC3)c2cc1OC	CHRM4 antagonist 43
Cc1cccc(NC(=O)CSc2nccn2Cc2ccco2)c1C	M4 PAM 19
COc1ccc(CN2C(=O)CS/C2=N/N=C/c2cccs2)cc1	CHO-K1 Ca antag 25
c1ccc(CC2CCN(C3=Nc4cccc5cccc3c45)CC2)cc1	CHRM4 antagonist 27
O=C(CNC(=S)N(CCCN1CCOCC1)Cc1cccs1)NCc1ccccc1	none
O=C(CC(=O)NCc1ccc(Cl)cc1)NCc1ccc(Cl)cc1	none
CCC(C)NC(=O)c1c(N)n(/N=C/c2ccccn2)c2nc3ccccc3nc12 (stereo not drawn)	none
CCOC(=O)c1[nH]c2ccc(OC)cc2c1NC(=O)NC(C)C	none
OC[C@@H]1CN(Cc2ccccc2)C[C@H](n2cnc3c(NCc4ccco4)ncnc32)O1	none
CC(C)(C)S(=O)N1Cc2cc(C(=O)O)nc(-c3cccc(-c4cc5ccccc5o4)c3)c2[C@H]1CCO (stereo partly drawn)	none

Assay outcomes as filed in PubChem.
